Data reported in PubChem BioAssay AID2685 (National Center for Advancing Translational Sciences (NCATS), 2010).
The campaign covered roughly 320,000 compounds. About 2,100 (0.66%) were called active. Roughly 53% stayed inconclusive and do not appear here. This is one part of a sample in which actives are shown more often than they occur. Calls come from the whole dose curve; as a rule, active = well fitted inhibition curve with a large enough effect in the signal ratio, with a control signal flat (not every such curve was filed as active); inconclusive = small, poorly fitted or top-dose-only effect, or effect the other way, or a change in a side signal; inactive = flat fitted curve, though single readings scatter; the % refers to the signal ratio.

assay: qHTS Assay for Lipid Storage Modulators in Drosophila S3 Cells; settings: BODIPY lipid droplet fluorescence, 18-24 h, cells fed with added oleic acid; cell number change: measured here: cell count max response; series mostly up to 46.1 µM;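 for cell number change: cells counted by Cell Tracker Red CMTPX staining in the red channel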; for lipid storage change, negative = inhibition: % is set by controls: 0 for no effect and ±100 for the full control effect
Outline: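 Laser-scanning cytometry quantifies lipid droplet accumulation (500–530 nm total intensity; droplet/cell object ratio) in oleic acid-fed (400 uM added) Drosophila S3 cells treated with a concentration series. 20 uM Triacsin C defined 100% inhibition.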
Potency is the fitted concentration of half-maximal effect.

Compound | Potency | cell number change | lipid storage change, negative = inhibition
O=C(CSc1ccc2nnc(-c3cccnc3)n2n1)Nc1ccccc1 | 0.411 µM (active) | 8.38% | –
Cc1ccc(CNC(=O)COc2cccc3c2OC(C)(C)C3)cc1 | 10.3 µM (active) | – | –
O=C(O)CCCCCCCCCC(=O)c1cccs1 | inactive | -19.9% | –
Nc1nc2ccc(Oc3ccccc3)cc2s1 | inactive | -7.07% | –
Cn1cnnc1SCCNS(=O)(=O)c1cccc([N+](=O)[O-])c1 | inactive | 3.23% | –
O=C(c1ccc(S(=O)(=O)NCc2ccco2)cc1)N1CCN(Cc2ccccc2F)CC1 | inactive | -10.8% | –
O=c1c([N+](=O)[O-])c(N2CCOCC2)c2ccccc2n1-c1ccccc1 | inactive | 8.53% | –
Cn1c2ccccc2c2nnc(SCC(=O)NC3CCCC3)nc21 | inactive | -23.7% | –
Cc1cccc(C(=O)NCCC(=O)NCc2ccccc2Cl)c1 | 1.84 µM (active) | -17.5% | –
COc1ccc(/C=N/n2cnc3c(sc(=S)n3-c3ccccc3)c2=O)cc1 | inactive | 19.1% | –
CC12CCC(C(=O)NCc3ccccc3)(OC1=O)C2(C)C (stereo not drawn) | inactive | -20.7% | –
CCNc1nc(NCC)n2c(SCC(=O)Nc3ccccc3)nnc2n1 | inactive | 9.23% | –
COc1ccc(OC)c(NS(=O)(=O)c2ccc(Cl)nc2)c1 | inactive | 7.58% | –
COc1ccc(S(=O)(=O)N2CCC(C(=O)N[C@H](C(=O)N3CCCC3)C(C)C)CC2)cc1 | inactive | – | –
CCCCc1nc(C(N)=O)c2[nH]c(=O)n(-c3ccc(OC)c(OC)c3)c2n1 | inactive | – | –
Cc1ccc(-c2csc(NC(=O)CN3CCC(C(N)=O)CC3)n2)cc1 | inactive | -18.5% | –
O=C(Nc1ccc2nc3n(c(=O)c2c1)CCCCC3)c1ccccn1 | inactive | -14.9% | –
O=C(CN1CCC(C(=O)c2ccc(F)cc2)CC1)Nc1ccc(F)cc1 | inactive | -11.2% | –
O=c1c(Cl)c(NCc2ccccc2Cl)cnn1C12CC3CC(CC(C3)C1)C2 | 13 µM (active) | -8.24% | –
CC1CN(C(=O)c2ccccc2OCc2ccc(Cl)cc2Cl)CC(C)O1 (stereo not drawn) | 0.651 µM (active) | -15% | –
Cn1c(SCc2ccccn2)nc2c1c(=O)[nH]c(=O)n2C | 2.59 µM (active) | 0.681% | –
COc1ccc(N2C(=O)CC(N(CCc3ccc(OC)c(OC)c3)C(=S)Nc3ccccc3)C2=O)cc1 (stereo not drawn) | inactive | -11.8% | –
O=C(Nc1ccc2ccccc2c1)c1ccc(Cl)cc1 | 1.3 µM (active) | -18.8% | –

Compound | Potency | cell number change | lipid storage change, negative = inhibition
COc1cc(C(=O)NCCN2C(=O)S/C(=C\c3ccc(F)cc3)C2=O)ccc1OCC(=O)N1CCOCC1 | inactive | 15.3% | –
CCOc1ccccc1N(CC(=O)NCc1ccco1)C(=O)CCC(=O)Nc1nccs1 | 2.59 µM (active) | -1.71% | –
C=CCN(C(=O)c1csnn1)C(C(=O)NC1CCCC1)c1ccccc1 (stereo not drawn) | inactive | 15.2% | –
O=C(NCCCCNC(=O)c1cccs1)c1cccs1 | inactive | -29% | –
COc1ccccc1OCc1cc(C(=O)N2CCCC(OCc3cccnc3)C2)no1 (stereo not drawn) | inactive | 8.19% | –
O=C(CS(=O)(=O)c1ccccc1)N1CCCCCC1 | 14.6 µM (active) | – | –
COc1ccc(CCNC(=O)CN2C(=O)c3ccccc3S2(=O)=O)cc1 | inactive | 8.78% | –
NC(=O)c1ccc(Oc2ccc(-c3nnco3)cc2)c([N+](=O)[O-])c1 | inactive | 16.7% | –
Cc1cc(C)cc(OCC(=O)OCC(=O)NC2CCCCCCC2)c1 | inactive | -3.74% | –
COc1cccc(-c2ccc(C#N)c(OC(=O)c3c(Cl)cccc3Cl)n2)c1 | inactive | -22.9% | –
Cc1ccc(N=Nc2ccc3ccccc3c2O)cc1 | 0.058 µM (active) | 1.47% | –
COc1ccc(CCNC(=O)Cn2cccc2C(=O)c2ccccc2)cc1OC | 25.9 µM (active) | -21.4% | –
C[N+]1(CCCCSc2ccc(O)cc2)CCCCC1 | 4.61 µM (active) | -4.93% | –
O=C(C1CCCN(Cc2ccc(Cl)cc2)C1)N1CCCCC1 (stereo not drawn) | inactive | 22.8% | –
COc1cc(NCC(=O)Nc2cccc(S(=O)(=O)N3CCCCC3)c2)cc(OC)c1OC | inactive | -2.08% | –
Cc1ccc(-c2nnn(CC(=O)N(Cc3ccco3)C(C(=O)NC(C)(C)C)c3cccs3)n2)o1 (stereo not drawn) | inactive | -15.2% | –
CN1CCC(N(C)C(=S)NC(=O)C23CC4CC(CC(C4)C2)C3)CC1 | inactive | -1.68% | –
O=C(CNS(=O)(=O)c1ccccc1)OCC(=O)c1ccc(F)cc1 | inactive | 14.3% | –
CCCN1C(=O)c2ccc(C(=O)NC3=NCCS3)cc2C1=O | inactive | – | –
CCCOC(=O)c1ccc(NC(=O)C2C3CCC(C3)C2C(=O)O)cc1 (stereo not drawn) | inactive | 2.97% | –
CCCC(=O)Nc1nc(C(=O)OCC)cs1 | inactive | -4.4% | –
O=c1[nH]n2cc(-n3cc([N+](=O)[O-])cn3)cnc2c1Br | inactive | – | –
Cc1cc(/C(N)=N/OC(=O)Nc2ccccc2)no1 | inactive | 22.2% | –

Compound | Potency | cell number change | lipid storage change, negative = inhibition
COc1cccc(NC(=O)CN(C)C(=O)CSc2nc(C)cc(C)n2)c1 | inactive | 1.93% | –
CCCCCN(C(=O)CCC(=O)OC(C)C(=O)NCc1ccccc1)c1c(N)n(CCCC)c(=O)[nH]c1=O (stereo not drawn) | – | -30.3% | 4.2% [at 0.0737 µM] (inactive)
Cn1c(SCc2cc(=O)[nH]c(C(C)(C)C)n2)nnc1C(F)(F)F | inactive | -1.02% | –
N/C(Cc1ccc([N+](=O)[O-])cc1)=N\OC(=O)c1ccc(Br)cc1 | 8.2 µM (active) | 0.393% | –
CN1c2ccccc2C(O)=C(C(=O)Nc2ccccc2)S1(=O)=O | inactive | – | –
CCc1cc(=O)oc2c3c(cc(OCC(=O)NCc4ccncc4)c12)OC(C)(C)CC3 | inactive | 18.3% | –
Cc1c(OC(C)C(=O)N[C@H](C(=O)O)c2ccccc2)ccc2c3c(c(=O)oc12)CCCC3 (stereo partly drawn) | inactive | -8.43% | –
COCCNC(=O)C12CC3CC(CC(Cl)(C3)C1)C2 | inactive | 18% | –
Cc1cc(=O)oc2cc(OC(C)C(=O)NCCCn3ccnc3)ccc12 (stereo not drawn) | inactive | 5.93% | –
CC(C)NC(=O)c1cc2c(C(F)(F)F)nn(C)c2s1 | inactive | -21.4% | –
COc1ccc(NC(=O)/C=C/c2ccc(Br)o2)cn1 | inactive | 2.5% | –
CCCNc1c(F)c(F)c2c(C)c3ccccc3nc2c1F | 14.6 µM (active) | 13.7% | –
CCOC(=O)CC(/C(C)=N\O)c1ccccc1 (stereo not drawn) | inactive | -0.923% | –
Cc1cccc(N2CCN(C(=O)c3ccc(CS(=O)Cc4ccc(Cl)cc4)o3)CC2)c1C (stereo not drawn) | inactive | -21% | –
O=C(c1cc(COc2ccccc2)on1)N1CCCC(OCc2cccnc2)C1 (stereo not drawn) | 1.03 µM (active) | – | –
CCOCCCNc1c2c(nc3cc(-c4ccc(F)cc4)nn13)CCC2 | inactive | 9.58% | –
O=C(CN(c1ccc(F)cc1)S(=O)(=O)c1ccccc1)NC1CC2CCC1C2 (stereo not drawn) | inactive | 10.7% | –
CC(CNC(=O)CCCn1ncn2c(cc3occc32)c1=O)c1ccccc1 (stereo not drawn) | inactive | 24% | –
COc1cc(F)c(C2=CC(=O)C[C@H](c3ccc(F)cc3)C2)cc1F | 0.731 µM (active) | -1.88% | –
O=S(=O)(Nc1ccc(-n2cnnn2)cc1)c1ccc(Cl)cc1 | inactive | -6.89% | –
Oc1cccc(N2Cc3ccccc3C2)c1 | inactive | -1.3% | –
COc1cccc(C(=O)Nc2nnc(S(=O)(=O)N(C)Cc3ccc(F)cc3)s2)c1 | 29.1 µM (active) | -17.9% | –
CC1=C(C(=O)Nc2ccc(C)cc2)C(c2ccc(N(C)C)cc2)NC(=O)N1 (stereo not drawn) | inactive | -1.82% | –

Compound | Potency | cell number change | lipid storage change, negative = inhibition
O=C1Cc2ccccc2C(=O)N1c1cccc(Cl)c1 | inactive | 10.3% | –
COc1cc(/C=N/NC(=O)c2ccc3nc[nH]c3c2)ccc1O | inactive | 8.7% | –
COCCN(C(=O)CNC(=O)c1cccs1)C(C(=O)NC1CCCCC1)c1ccco1 (stereo not drawn) | inactive | -12.2% | –
CN(CCCC1CCCC1)C(=O)c1cc(COc2c(F)cccc2F)on1 | 5.8 µM (active) | -27.2% | –
O=C(Oc1ccc(/C=N/O)cc1)c1ccccc1Cl | inactive | -11.5% | –
COC(=O)c1ccccc1NC(=O)c1cccnc1 | inactive | 10.2% | –
O=C(C1CCN(C2CCN(C/C=C/c3ccccc3)CC2)CC1)N1CCOCC1 | inactive | 7.25% | –
Cc1ccc2occ(/C=N/NC(=O)c3ccccc3Br)c(=O)c2c1 | inactive | – | –
Cc1ccc(C)n1NC(=O)c1ccc(Cl)cc1Cl | inactive | 0.742% | –
CNNC(=S)NC1CC2CC1C1C=CCC21 (stereo not drawn) | inactive | 17.5% | –
O=C(CCc1c[nH]c2ccccc12)OCc1cccc([N+](=O)[O-])c1 | 5.8 µM (active) | 0.451% | –
COc1ccc(C/C(N)=N/n2cnnc2)cc1Cl | inactive | – | –
COc1ccccc1OCC(=O)Nc1cc(NC(=O)COc2ccccc2OC)cc(C(=O)O)c1 | inactive | -10.7% | –
Cc1ccc(C(=O)Nc2ccccc2C(=O)NC(Cc2c[nH]c3ccccc23)C(=O)O)cc1 (stereo not drawn) | inactive | 14.2% | –
Cc1ccc(-c2nnn(CC(=O)O)n2)cc1 | inactive | – | –
O=C(CCCN1C(=O)S/C(=C/c2ccccc2)C1=S)Nc1ccc(C(=O)O)cc1 | inactive | 10.3% | –
CN(c1ccccc1)c1ccc(/C=C(\C#N)c2nnc3n2CCCCC3)cc1[N+](=O)[O-] | inactive | 0.8% | –
Cc1ccc(-c2cc(-c3ccccc3)c(C#N)c(Br)n2)cc1 | inactive | -11.3% | –
Cc1ccc(-c2nnc(SCC(=O)Nc3ccc(N4CCOCC4)cc3)o2)cc1 | inactive | -5.45% | –
Cc1ccc(N2CCN(/N=C/c3ccccc3)CC2)cc1 | inactive | -1.14% | –
FC(F)(F)c1ccnc(N2CCN(Cc3cnc(-c4ccccc4)[nH]3)CC2)c1 | inactive | 15% | –
O=C1Nc2ccc(Cl)cc2C12OCCCO2 | inactive | 13.2% | –
Cc1ccc2nc(NC(=O)CSc3nnc(C)c(=O)n3N)sc2c1 | inactive | 0.333% | –
